This is an account of results in PubChem BioAssay AID1030 (National Center for Advancing Translational Sciences (NCATS), 2008).

The campaign covered roughly 220,000 compounds. About 16,000 (7.3%) were called active. Not shown: some 25% with an inconclusive outcome. The call rests on the fitted dose curve; in most records, active means well fitted inhibition curve with a large enough effect (not every such curve was filed as active); inconclusive means small, poorly fitted or top-dose-only effect, or another doubt; inactive means no such curve, though single readings can be large or run the other way. Only a selection was taken, and actives are over-represented in it overall.
Potency means the concentration at half of the fitted maximal effect.

Sequence of Aldehyde dehydrogenase 1A1 (Homo sapiens) (P00352 whole entry, looked up): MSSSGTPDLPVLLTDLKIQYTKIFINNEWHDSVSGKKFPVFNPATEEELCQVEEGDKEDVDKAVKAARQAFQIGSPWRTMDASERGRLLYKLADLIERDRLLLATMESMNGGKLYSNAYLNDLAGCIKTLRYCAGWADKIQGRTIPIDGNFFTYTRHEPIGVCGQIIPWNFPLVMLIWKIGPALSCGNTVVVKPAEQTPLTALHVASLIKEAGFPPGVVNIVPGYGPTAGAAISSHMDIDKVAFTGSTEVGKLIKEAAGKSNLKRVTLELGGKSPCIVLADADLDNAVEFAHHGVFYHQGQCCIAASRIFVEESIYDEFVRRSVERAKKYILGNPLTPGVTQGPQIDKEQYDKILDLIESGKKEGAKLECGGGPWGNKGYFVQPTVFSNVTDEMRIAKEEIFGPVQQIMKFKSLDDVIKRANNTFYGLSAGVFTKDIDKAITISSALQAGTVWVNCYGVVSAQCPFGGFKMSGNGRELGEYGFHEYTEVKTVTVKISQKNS

The assay has as its target Aldehyde dehydrogenase 1A1 (Homo sapiens) (UniProt P00352). Description: qHTS Assay for Inhibitors of Aldehyde Dehydrogenase 1 (ALDH1A1).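 On activity, negative = inhibition: plate controls were no enzyme wells and a reference inhibitor.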 As to conditions: Purified ALDH1A1, NADH fluorescence, propionaldehyde substrate; series mostly up to 75.3 µM; activity, negative = inhibition: at the top concentration.
As to `COC(=O)c1ccccc1NC(=S)NC(=O)c1ccccc1F`, the “activity, negative = inhibition” value is -1.81% (inactive). Same read-out and setting: with `COc1ccccc1OCC(=O)OCn1c(SC)nnc(C)c1=O` the figure was -9.76% (inactive); with `CCC(=O)c1ccc(OCC(O)Cn2nc(C)c(C(C)=O)c2C)cc1` (stereo not drawn), 6.23% (inactive). Consider `Cc1ccc(N2C(=O)CC(Sc3ncn[nH]3)C2=O)cc1` (stereo not drawn), for which the Potency was 11.2 µM (active). In the case of `Cc1ccc(/C=N/NC(=O)CSc2ccccn2)o1`, the Potency is 7.94 µM (active).

As to `Cc1ccccc1CN1C[C@@H]2C[C@@H](c3cn(C)nc3-c3ccccc3)N3CCC[C@@]23C1=O`, the Potency is 1.58 µM (active). As for `C/C(Cl)=C\Cn1c(Nc2cccc(C)c2)nc2c1c(=O)n(C)c(=O)n2C`, the Potency is 20 µM (active).

With `CC1CCN(C(=S)c2cccc(O)c2)CC1`, the Potency was 31.6 µM (active). With `CCN1CCC2(CCN(Cc3cn[nH]c3-c3ccc(OC)c(F)c3)C2)C1` (stereo not drawn), the “activity, negative = inhibition” value is -5.12% (inactive). Take `CC(C)=CCN1CCC2(CCc3ccccc32)CC1`: the “activity, negative = inhibition” value was -2.6% (inactive). For the compound `Cc1ccccc1Nc1nc(N)nc(CSc2ccccc2)n1`, the “activity, negative = inhibition” value is 0.815% (inactive). Still for that read-out and setting: the result for `COc1ccccc1NC(=O)C1=C(C)NC2=C(C(=O)CCC2)C1c1ccc(C)o1` (stereo not drawn) reads -13.5% (inactive); that for `CC(=O)Oc1ccc(C)cc1N1C(=O)c2ccc(C(=O)O)cc2C1=O`, 2.51% (inactive). Same read-out and setting: with `COC(=O)C1=C(C)NC(=O)NC1/C=C/c1ccccc1` (stereo not drawn) the figure was 4.26% (inactive); with `COC(=O)c1ccc(NC(=S)Nc2cccc(C)n2)cc1`, -15% (inactive); with `CCO[C@H]1OC(C(=O)N2CCCCCCC2)=C[C@@H](c2ccc(C(F)(F)F)cc2)[C@@H]1CCCO`, 2.63% (inactive). Regarding `CCC(C)NC(=O)/C=C/c1ccc(S(=O)(=O)NCc2ccco2)cc1` (stereo not drawn), the Potency was 17.8 µM (active). As for `CCOc1ccc(N2C(=O)CC(N(CCc3ccc(OC)c(OC)c3)C(=S)Nc3ccccc3)C2=O)cc1` (stereo not drawn), the “activity, negative = inhibition” value is 4.94% (inactive). Still for that read-out and setting: with `COc1ccc(OC)c(Cc2nnc(CCC(=O)NC3CCCC3)o2)c1` the figure was -0.804% (inactive). As for `C/C(=N/NC(=O)CSc1ccccn1)c1ccc([N+](=O)[O-])cc1`, the Potency is 20 µM (active). For the compound `CCOc1ccc(C(=O)NC(=S)Nc2ccc(NC(=O)C(C)C)cc2)cc1[N+](=O)[O-]`, the “activity, negative = inhibition” value was 0.53% (inactive).

For the compound `Cc1cccc2cc(CN(Cc3nnnn3Cc3ccccc3)C3CCCC3)c(=O)[nH]c12`, the Potency was 15.8 µM (active). Consider `COc1ccccc1-c1nc(SC)n[nH]1`, for which the “activity, negative = inhibition” value was 2.27% (inactive). Same read-out and setting: the result for `CN(C)/C=C(/C(=O)c1ccccc1)S(=O)(=O)c1ccc(Cl)cc1` reads -1.39% (inactive); that for `Cc1csc(/N=C/N(C)C)c1C#N`, -6.21% (inactive). For `O=C(O)C1CCN(C(=O)OCc2ccccc2)CC1`, the “activity, negative = inhibition” value is 11.2% (inactive). Still for that read-out and setting: the result for `O=C(CN1C(=O)NC2(CCCC2)C1=O)NCC1CCCO1` (stereo not drawn) reads 2.37% (inactive); that for `C=C1O[C@@](CO)(n2cnc3c(N)ncnc32)[C@H](O)[C@@H]1O`, -5.99% (inactive); that for `COc1ccc(-n2nnnc2SCC(=O)NCc2cccs2)cc1`, -1.85% (inactive).

On to `CCCC1(C(=O)OC)NC(c2ccco2)C2C(=O)N(C)C(=O)C21` (stereo not drawn), for which the “activity, negative = inhibition” value was -4.96% (inactive). Still for that read-out and setting: with `C/C(=N/NC(=O)C1COc2ccccc2O1)c1ccco1` (stereo not drawn) the figure was 6.2% (inactive); with `CC(C)OC(=O)CN1C(=O)c2ccccc2C1=O`, 8.21% (inactive). As for `O=C1Nc2ccc(Br)cc2/C1=N/N=C/C1=C(N2CCOCC2)C(=C\c2ccccc2)/CC1`, the Potency was 8.91 µM (active). `Cc1ccc(-c2cn(S(=O)(=O)c3cccc([N+](=O)[O-])c3)nc2N)cc1`: the “activity, negative = inhibition” value is 4.26% (inactive). As to `CN(C)C(=O)CSc1n[nH]c(-c2ccco2)n1`, the “activity, negative = inhibition” value is 5.16% (inactive). Same read-out and setting: the result for `COC(=O)c1c(C(=O)OC)c2n(c1C)CCS2` reads 9.96% (inactive). The same measure, in the same setting: the result for `CCn1cc(C(=O)NCc2ccc3c(c2)OCO3)c2cc(OC)c(OC)cc2c1=O` reads -10.8% (inactive). `CCOC(=O)Cn1c(=O)oc2cc(S(=O)(=O)N(C)Cc3ccco3)ccc21`: the Potency is 15 µM (active). For `CC(=O)N/N=C(\C)c1ccc(Br)cc1Br`, the “activity, negative = inhibition” value is 12% (inactive). On the same count and under the same terms, with `C=CCNc1nc(Nc2ccc(Cl)cc2)nc(OC)n1` the figure was 5.03% (inactive). For `COc1ccc(NC(=O)CCNS(=O)(=O)c2ccc3c(c2)c(=O)n(C)c(=O)n3C)cc1OC`, the “activity, negative = inhibition” value is 4.29% (inactive).

As for `COc1ccc(S(=O)(=O)Nc2ccc(O)c(Sc3nc4ccccc4s3)c2)cc1`, the Potency is 17.8 µM (active). For `COc1ccc(-n2c(O)c(C=NCC(c3ccco3)N3CCCC3)c3ccccc3c2=O)cc1OC` (stereo not drawn), the “activity, negative = inhibition” value is -15% (inactive). `CCOC(=O)CC1=CC(=O)Nc2ccccc2N1`: the “activity, negative = inhibition” value is 1.21% (inactive). Still for that read-out and setting: with `CCC1(C)Cc2c(sc3nc(SC)[nH]c(=O)c23)CO1` (stereo not drawn) the figure was 0.569% (inactive). Take `CCOC(=O)c1cn(Cc2cccc(C)c2)nn1`: the “activity, negative = inhibition” value was -9.64% (inactive). Consider `CCN(C(=O)c1ccc(Br)cc1)c1ccccc1`, for which the “activity, negative = inhibition” value is -4.18% (inactive). Same read-out and setting: with `Cc1ccccc1C(=O)NNC(=O)CN1C(=O)c2ccccc2C1=O` the figure was 4.91% (inactive); with `CC(=O)NCCC(=O)Nc1cc(S(=O)(=O)N2CCOCC2)ccc1N1CCOCC1`, 0.246% (inactive).

Consider `CN1CCC(OC(=O)COc2ccc(Cl)cc2Cl)CC1`, for which the “activity, negative = inhibition” value is 4.24% (inactive). On the same count and under the same terms, the result for `Cc1nnsc1C(=O)Nc1cccc(Cl)c1C` reads 3.33% (inactive); that for `O=C1CCC(CCC(=O)N2CCCC(C(=O)c3ccc(Cl)cc3)C2)=NN1` (stereo not drawn), 17.7% (inactive). For the compound `CCc1ccc(C(=O)OCC(=O)NCC(F)(F)F)cc1`, the “activity, negative = inhibition” value is -2.12% (inactive).
